Laboratory results from PubChem BioAssay (NCATS).
Results filed as inconclusive are left out. Active and inactive are the calls of the source. Unless noted, the call rests on the fitted dose curve; in most records, active means well fitted curve in either direction with a large enough effect (not every such curve was filed as active); inconclusive means small, poorly fitted or top-dose-only effect, or another doubt; inactive means flat fitted curve, though single readings scatter.

What was measured:
[1] = biological target: Lysosomal acid glucosylceramidase (Homo sapiens) (UniProt P04062); assay: Glucocerebrosidase-p2 (AID 348; in the data active means potency below about 10 µM; further: potency means the concentration at half of the fitted maximal effect); details: purified GBA, blue fluorogenic substrate, 40 min
Summary of the method: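 Compounds titrated from 0.6 nM upwards against 0.2 nM enzyme in pH 5.9 citric acid/KH2PO4, taurocholate, tween-20; blue fluorogenic substrate 80 uM, 40 min room temperature, stopped and read Ex 365/Em 440 for AC50.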

[2] = AP1 Signaling Pathway (AID 357); details: ME-180 AP-1-bla reporter, EGF-induced, beta-lactamase ratio, 5 h; at 7.69 µM (top of the series) unless noted; further: on the % scale 0 is the no-effect control and ±100 the full control effect
Summary of the method: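 ME-180 cells with beta-lactamase reporter under AP-1 response element, stimulated with EC50 EGF; compounds tested in titration series, 5 h at 37 °C. CCF4 substrate added 2.5 h at room temperature; 460/530 nm emission ratio gave %activity and AC50.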

[3] = biological target: Cytochrome P450 1A2 (Homo sapiens) (UniProt P05177); assay: p450-cyp1a2 (AID 410; calls by dose curve; further: potency means the concentration at half of the fitted maximal effect;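 on activity change, negative = inhibition: -100% = full effect of reference inhibitor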); details: recombinant CYP1A2, luciferin-ME demethylation, luminescence; series mostly up to 57 µM
Summary of the method: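 Inhibition was calculated relative to 57 uM furafylline (full inhibition). The reaction used human CYP1A2 at 20nM with Luciferin-ME at its Km, 100uM, driven by an NADPH-regenerating system for 60 min at room temperature.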

[4] = NFAT Signaling Pathway (AID 444); details: Jurkat NFAT-bla M1, carbachol, beta-lactamase ratio, 5 h; at 7.69 µM (top of the series) unless noted;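 further: carbachol stimulus at about its EC50 of 1 µM final; on the % scale 0 is the no-effect control and ±100 the full control effect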
Summary of the method: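 Read-out: CCF4 FRET ratio (460 nm/530 nm) after 1 h RT dye loading, used for %activity and AC50 from titration series. Cells: Jurkat NFAT-β-lactamase/M1 line, treated with compound plus 1 uM carbachol for 5 h, 37 °C.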

[5] = Stat Signaling Pathway (AID 446); details: ME-180 SIE beta-lactamase reporter, IL-6 stimulated, 5 h; at 7.69 µM (top of the series) unless noted;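 further: ME-180 cervical cancer cells given 40 pM IL-6 alongside compound; SIE-controlled beta-lactamase reporter measured as 460/530 nm FRET emission ratio; on the % scale 0 is the no-effect control and ±100 the full control effect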
Summary of the method: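 ME-180 SIE-bla cells; overnight plating; cpd + IL-6 40 pM, 5 h, 37 C; LiveBLAzer 2.5 h RT; 460/530 nm emission ratio. Normalized to 300 pM IL-6 and 125 nM JAK inhibitor controls.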

[6] = biological target: Glucocorticoid receptor (Homo sapiens) (UniProt P04150); assay: GR-EFC Redistribution (AID 451; calls by dose curve; further: potency means the concentration at half of the fitted maximal effect); details: CHO-K1 GR-EFC translocation, beta-gal luminescence, 2 h
Summary of the method: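 Translocation of GR-ED fusion to nuclear EA restores b-gal, read by luminescence after 1 h room-temperature detection. Engineered CHO-K1 biosensor cells, 1,000/well, exposed 2 h at 37 C to titrations up to 46 uM final.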

[7] = biological target: Mitogen-activated protein kinase 10 (Mus musculus) (UniProt Q61831); assay: JNK3 AlphaScreen Assay (AID 530); details: JNK3 lysate, c-Jun phosphorylation; series mostly up to 57.1 µM;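 further: kinase came from lysate of stimulated human HepG2 cells; signal reports phosphorylation of biotinylated GST-cJun 1-79 at Ser73 with 10 µM ATP; on the % scale 0 is the no-effect control and ±100 the full control effect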
Summary of the method: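 Room-temperature AlphaScreen kinase assay; pre-activated HepG2 lysate as JNK3 source, biotin-GST-cJun(1-79) substrate, 10 uM ATP, compound 15 min preincubation.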

[8] = biological target: 3',5'-cyclic-AMP phosphodiesterase 4B (Homo sapiens) (UniProt Q07343); assay: qHTS Assay for Inhibitors of PDE-IV (AID 607; active means well fitted activation curve with a large enough effect in the main read-out, with a control signal flat, not every such curve was filed as active; further: % of control where 0% means no effect); details: HEK293 ACTOne CNG channel cells, membrane potential fluorescence; series mostly up to 22.9 µM
Summary of the method: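 ACTOne HEK293 cells carry a modified cAMP-gated CNG channel and express endogenous PDE4; plated 1000 cells/well, compounds up to 22.9 uM final. Membrane-potential dye fluorescence (ex 535/em 590) was read; parental cells received 10 uM forskolin + 100 uM RO 20-1724.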

[9] = biological target: Cytochrome P450 3A4 (Homo sapiens) (UniProt P08684); assay: qHTS Assay for Inhibitors and Substrates of Cytochrome P450 3A4 (AID 884; active means well fitted curve in the direction sought with a large enough effect; an effect the other way counts as inactive or inconclusive; further: nearly all actives have a fitted effect of over 50% in size; further: potency means the concentration at half of the fitted maximal effect); details: recombinant CYP3A4, Luciferin-PPXE luminescence; series mostly up to 57.1 µM
Summary of the method: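 20 nM human CYP3A4 with 25 uM Luciferin-PPXE (at KM) in 200 mM KPO4, preincubated 10 min with compound; NADPH regeneration started a 60 min RT reaction. Luciferin detected by luminescence, normalized to 57 uM ketoconazole as full inhibition.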

[10] = biological target: Cytochrome P450 3A4 (Homo sapiens) (UniProt P08684); assay: qHTS Assay for Activators of Cytochrome P450 3A4 (AID 885; active means well fitted curve in the direction sought with a large enough effect; an effect the other way counts as inactive or inconclusive; further: nearly all actives have a fitted effect of over 65% in size; further: potency means the concentration at half of the fitted maximal effect); details: recombinant CYP3A4, Luciferin-PPXE luminescence, 60 min; series mostly up to 57.1 µM
Summary of the method: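 20nM CYP3A4 + 25uM Luciferin-PPXE (=KM), 200mM KPO4; cpd 10 min RT; NADPH regen, 60 min RT; stop w/ detection buffer, 20 min; luminescence. Normalized to 57 uM ketoconazole.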

[11] = qHTS Assay for Lipid Storage Modulators (AID 1519; calls by dose curve); details: Drosophila S3 cells, BODIPY lipid droplet/cell ratio, laser cytometry, cells loaded with oleic acid; for activity change, negative = inhibition: at 57.5 µM (top of the series)
Summary of the method: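 Cells seeded at 5,000 per well were treated with compounds over a concentration series and loaded with oleic acid (400 uM, as added). Lipid droplet fluorescence (488 nm excitation, 500-530 nm channel) was read by laser-scanning cytometry and normalized to 20 uM Triacsin C.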

[12] = Primary qHTS for small molecule stabilizers of the endoplasmic reticulum resident proteome: Secreted ER Calcium Modulated Protein (SERCaMP) assay (AID 1508630; active means well fitted curve in the direction sought with a large enough effect; an effect the other way counts as inactive or inconclusive; further: on the % scale 0 is the no-effect control and ±100 the full control effect); details: SH-SY5Y GLuc-SERCaMP (Gaussia luciferase released on ER calcium loss) secretion, thapsigargin, luminescence; series mostly up to 38.4 µM
Summary of the method: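 GLuc-SERCaMP-expressing SH-SY5Y cells, pretreated 16 h with compound, are challenged with thapsigargin to empty ER calcium stores; after 4 h, coelenterazine is added directly to the medium and luminescence is imaged.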

[13] = biological target: Cytochrome P450 2C19 (Homo sapiens) (UniProt P33261); assay: qHTS Assay for Inhibitors and Substrates of Cytochrome P450 2C19 (AID 899; active means well fitted curve in the direction sought with a large enough effect; an effect the other way counts as inactive or inconclusive; further: potency means the concentration at half of the fitted maximal effect; nearly all actives have a fitted effect of over 60% in size); details: recombinant CYP2C19, luciferin-H EGE luminescence; series mostly up to 57.1 µM
Summary of the method: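 Luminescence readout of luciferin formed from 10uM Luciferin-H EGE (KM level) by 5 nM CYP2C19 in 50mM KPO4. 60 min NADPH-driven reaction at 37C after 10 min compound preincubation; data scaled to 57uM ketoconazole inhibition.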

[14] = measured here: cell count channel max response
[15] = measured here: lipid channel max response

Chain of Cytochrome P450 1A2 (Homo sapiens) (P05177 whole entry, looked up): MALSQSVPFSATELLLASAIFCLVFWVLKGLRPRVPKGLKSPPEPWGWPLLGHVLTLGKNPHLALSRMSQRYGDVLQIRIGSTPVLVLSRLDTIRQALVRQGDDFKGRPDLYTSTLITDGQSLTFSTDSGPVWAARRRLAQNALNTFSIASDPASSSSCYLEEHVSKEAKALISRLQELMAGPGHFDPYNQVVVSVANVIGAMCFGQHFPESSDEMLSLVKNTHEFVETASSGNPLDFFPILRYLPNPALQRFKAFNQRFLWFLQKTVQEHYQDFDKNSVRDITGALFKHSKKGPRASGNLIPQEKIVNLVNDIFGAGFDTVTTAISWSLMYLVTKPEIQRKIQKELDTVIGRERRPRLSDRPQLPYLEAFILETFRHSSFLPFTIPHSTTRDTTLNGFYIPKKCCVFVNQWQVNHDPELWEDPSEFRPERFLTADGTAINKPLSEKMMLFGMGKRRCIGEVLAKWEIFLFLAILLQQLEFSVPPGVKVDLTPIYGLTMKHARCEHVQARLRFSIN
Chain of Lysosomal acid glucosylceramidase (Homo sapiens) (P04062 whole entry, looked up): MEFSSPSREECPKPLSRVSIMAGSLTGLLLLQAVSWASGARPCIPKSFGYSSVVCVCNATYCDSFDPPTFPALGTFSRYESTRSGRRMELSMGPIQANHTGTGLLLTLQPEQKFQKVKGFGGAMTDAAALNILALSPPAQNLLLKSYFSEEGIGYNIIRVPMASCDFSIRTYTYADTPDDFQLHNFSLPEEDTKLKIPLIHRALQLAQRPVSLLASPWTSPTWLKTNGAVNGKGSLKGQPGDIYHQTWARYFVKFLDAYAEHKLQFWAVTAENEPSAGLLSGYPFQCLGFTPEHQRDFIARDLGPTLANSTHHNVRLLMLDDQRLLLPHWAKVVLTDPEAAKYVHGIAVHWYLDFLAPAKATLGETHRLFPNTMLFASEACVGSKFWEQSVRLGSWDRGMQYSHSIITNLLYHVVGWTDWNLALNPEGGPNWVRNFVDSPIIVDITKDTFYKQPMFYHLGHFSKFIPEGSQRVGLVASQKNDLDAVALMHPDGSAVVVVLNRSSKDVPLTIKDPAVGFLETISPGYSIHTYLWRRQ
Chain of Glucocorticoid receptor (Homo sapiens) (P04150 whole entry, looked up, the tested form may be a part): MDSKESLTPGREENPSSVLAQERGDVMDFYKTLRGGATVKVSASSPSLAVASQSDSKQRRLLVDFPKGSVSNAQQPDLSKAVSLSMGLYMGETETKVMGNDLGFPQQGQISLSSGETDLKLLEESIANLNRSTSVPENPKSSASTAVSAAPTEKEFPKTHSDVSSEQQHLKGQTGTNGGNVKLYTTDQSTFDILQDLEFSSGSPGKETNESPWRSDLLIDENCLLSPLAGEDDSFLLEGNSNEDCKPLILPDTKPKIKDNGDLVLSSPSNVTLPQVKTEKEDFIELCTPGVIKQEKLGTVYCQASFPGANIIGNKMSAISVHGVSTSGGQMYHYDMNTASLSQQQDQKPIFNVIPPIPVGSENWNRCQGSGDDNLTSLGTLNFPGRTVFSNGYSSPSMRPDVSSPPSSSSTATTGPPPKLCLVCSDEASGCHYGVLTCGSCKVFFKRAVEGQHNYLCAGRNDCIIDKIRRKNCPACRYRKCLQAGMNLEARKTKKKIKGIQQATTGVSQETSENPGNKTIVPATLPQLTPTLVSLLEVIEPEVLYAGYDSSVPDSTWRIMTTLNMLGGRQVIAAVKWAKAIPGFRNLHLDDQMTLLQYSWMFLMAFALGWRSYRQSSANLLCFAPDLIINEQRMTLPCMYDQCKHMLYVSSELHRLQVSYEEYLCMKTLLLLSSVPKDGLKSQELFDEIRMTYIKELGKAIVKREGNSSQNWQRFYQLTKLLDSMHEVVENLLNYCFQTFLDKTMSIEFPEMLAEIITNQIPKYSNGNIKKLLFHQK
Chain of 3',5'-cyclic-AMP phosphodiesterase 4B (Homo sapiens) (Q07343 whole entry, looked up): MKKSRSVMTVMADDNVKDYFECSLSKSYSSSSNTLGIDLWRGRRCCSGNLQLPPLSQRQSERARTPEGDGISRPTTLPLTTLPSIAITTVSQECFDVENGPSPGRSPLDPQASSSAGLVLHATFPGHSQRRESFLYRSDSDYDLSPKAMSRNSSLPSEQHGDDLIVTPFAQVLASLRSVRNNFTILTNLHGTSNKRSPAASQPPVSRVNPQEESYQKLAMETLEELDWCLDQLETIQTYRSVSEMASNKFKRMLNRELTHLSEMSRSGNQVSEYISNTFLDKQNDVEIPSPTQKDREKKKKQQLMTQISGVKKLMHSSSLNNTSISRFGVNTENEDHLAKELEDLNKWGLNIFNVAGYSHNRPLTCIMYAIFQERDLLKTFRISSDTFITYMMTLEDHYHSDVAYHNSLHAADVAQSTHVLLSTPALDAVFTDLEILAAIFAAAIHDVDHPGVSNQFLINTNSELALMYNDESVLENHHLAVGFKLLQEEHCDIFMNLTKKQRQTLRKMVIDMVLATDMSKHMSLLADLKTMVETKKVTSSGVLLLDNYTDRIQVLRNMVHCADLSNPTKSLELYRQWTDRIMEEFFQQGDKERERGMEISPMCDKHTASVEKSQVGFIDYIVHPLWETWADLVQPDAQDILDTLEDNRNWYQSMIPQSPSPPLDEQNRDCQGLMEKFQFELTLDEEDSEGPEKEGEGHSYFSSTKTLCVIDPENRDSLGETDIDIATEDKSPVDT
Chain of Cytochrome P450 3A4 (Homo sapiens) (P08684 whole entry, looked up): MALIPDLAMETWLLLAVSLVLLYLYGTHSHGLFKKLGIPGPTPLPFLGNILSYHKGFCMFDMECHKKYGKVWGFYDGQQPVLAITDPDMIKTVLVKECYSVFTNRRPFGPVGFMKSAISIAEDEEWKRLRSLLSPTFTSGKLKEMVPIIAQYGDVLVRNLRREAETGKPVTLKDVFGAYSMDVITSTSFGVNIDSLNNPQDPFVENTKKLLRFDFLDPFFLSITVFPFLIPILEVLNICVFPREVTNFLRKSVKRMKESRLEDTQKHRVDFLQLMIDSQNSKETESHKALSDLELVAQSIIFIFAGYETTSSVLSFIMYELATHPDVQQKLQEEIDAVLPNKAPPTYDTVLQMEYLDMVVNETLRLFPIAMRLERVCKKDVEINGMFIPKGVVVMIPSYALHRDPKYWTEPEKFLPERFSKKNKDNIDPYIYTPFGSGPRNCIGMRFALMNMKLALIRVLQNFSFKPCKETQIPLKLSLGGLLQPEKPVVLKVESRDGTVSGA
Chain of Cytochrome P450 2C19 (Homo sapiens) (P33261 whole entry, looked up): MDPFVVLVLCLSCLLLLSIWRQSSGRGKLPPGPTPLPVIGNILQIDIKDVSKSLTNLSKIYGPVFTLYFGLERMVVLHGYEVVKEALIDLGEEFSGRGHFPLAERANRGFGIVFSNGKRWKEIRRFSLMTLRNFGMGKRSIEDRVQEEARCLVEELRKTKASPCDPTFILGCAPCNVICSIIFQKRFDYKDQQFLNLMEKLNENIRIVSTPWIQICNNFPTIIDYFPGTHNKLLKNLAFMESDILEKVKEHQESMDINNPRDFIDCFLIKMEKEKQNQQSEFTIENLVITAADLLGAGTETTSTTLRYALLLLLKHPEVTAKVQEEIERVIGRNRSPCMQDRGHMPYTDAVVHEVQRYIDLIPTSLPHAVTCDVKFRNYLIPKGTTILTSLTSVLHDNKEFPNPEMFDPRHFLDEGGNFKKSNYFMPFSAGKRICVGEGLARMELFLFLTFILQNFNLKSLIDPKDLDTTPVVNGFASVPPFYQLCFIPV

Row | Compound | Potency [1] | activity change, negative = inhibition [2] | Potency [3] | activity change, negative = inhibition [4] | activity, negative = inhibition [5] | Potency [6] | outcome [7] | Potency [8] | Potency [9] | Potency [10] | activity change, negative = inhibition [11] | max response [11, 14] [%] | max response [11, 15] [%] | Potency [12] | Potency [13]
1 | O=C(c1cccc(F)c1)N1CCC2(CC1)CCN(c1cccc(-c3ccccc3)c1)CC2 | > 11.4 µM (inactive) | -4.91% (inactive) | 20 µM (active) | 4.3% (inactive) | -10.4% (inactive) | > 46 µM (inactive) | inactive | inactive | inactive | 5.01 µM (active) | -5.71% (inactive) | -11.6 | -13.5 | inactive | 
2 | COc1ccccc1CN1CC2(CCN(C(=O)c3cnccn3)CC2)C1 | > 11.4 µM (inactive) | 2.43% (inactive) | inactive | -17.5% (inactive) | -6.42% (inactive) | > 46 µM (inactive) | inactive | inactive |  | inactive | 3% (inactive) | 12 | 20.3 | inactive | 
3 | CN1CCCC2(CCN(C(=O)c3cnccn3)CC2)C1 | > 11.4 µM (inactive) | -9.74% (inactive) | inactive | -25% (inactive) | 3.76% (inactive) | > 46 µM (inactive) | inactive | inactive |  | inactive | -0.798% (inactive) | 2.95 | 3.48 | inactive | 
4 | Cn1cccc1C(=O)N1CCC[C@@]2(CCN(Cc3ccc(C#N)cc3)C2)C1 | > 11.4 µM (inactive) | -2.05% (inactive) | inactive | -13.8% (inactive) | -3.28% (inactive) | > 46 µM (inactive) | inactive | inactive |  | inactive | 4.84% (inactive) | 7.42 | 16.5 | inactive | 
5 | COc1ccc(NC(=O)N2CCCC3(CCN(C(=O)c4c(C)noc4C)CC3)C2)cc1 | > 11.4 µM (inactive) | -6.4% (inactive) | inactive | 7.7% (inactive) | -0.272% (inactive) | > 46 µM (inactive) | inactive | inactive |  | inactive | 3.9% (inactive) | 14.4 | 18.8 | inactive | 
6 | O=C(c1cccc(F)c1)N1CCC[C@@]2(CCN(Cc3nccs3)C2)C1 | > 11.4 µM (inactive) | 2.29% (inactive) | 12.6 µM (active) | 7.56% (inactive) | -0.114% (inactive) | > 46 µM (inactive) | inactive | inactive | 7.94 µM (active) | inactive | 3.24% (inactive) | 16.4 | 22.4 | inactive | 2.51 µM (active)
7 | O=C(c1cccc(F)c1)N1CCC2(CC1)CCN(c1ccccc1)CC2 | > 11.4 µM (inactive) | -0.371% (inactive) | 15.8 µM (active) | -2.46% (inactive) | -10.8% (inactive) | > 46 µM (inactive) | inactive | inactive | inactive | 7.94 µM (active) | 3.88% (inactive) | -3.82 | 4.22 | inactive | 
8 | Cn1cccc1C(=O)N1CCC2(CC1)CCN(c1ccc(-c3ccccc3)cc1)CC2 | > 11.4 µM (inactive) | -19.9% (inactive) | 20 µM (active) | 11.4% (inactive) | -10.4% (inactive) | > 46 µM (inactive) | inactive | inactive | inactive | 15.8 µM (active) | -6.03% (inactive) | -2.01 | -7.47 | inactive | 
9 | COC(=O)N1CCC2(CC1)CN(c1ccccn1)C2 | > 11.4 µM (inactive) | -6.58% (inactive) | inactive | -21.4% (inactive) | 9.9% (inactive) | > 46 µM (inactive) | inactive | inactive | inactive | 25.1 µM (active) | 1.4% (inactive) | 2.42 | 5.09 | inactive | 
10 | O=C(c1ccncc1)N1CCC[C@@]2(CCN(c3ccccn3)C2)C1 | > 11.4 µM (inactive) | -20.6% (inactive) | 20 µM (active) | 6.17% (inactive) | -0.0595% (inactive) | > 46 µM (inactive) | inactive | inactive | 7.94 µM (active) | inactive | 4.35% (inactive) | 14.4 | 22.3 | inactive | 6.31 µM (active)
11 | Cc1noc(C)c1C(=O)N1CCC[C@@]2(CCN(c3ccccc3)C2)C1 | > 11.4 µM (inactive) | -7.05% (inactive) | 25.1 µM (active) | -18.1% (inactive) | 3.26% (inactive) | > 46 µM (inactive) | inactive | inactive | 5.01 µM (active) | inactive | -2.45% (inactive) | 13.4 | 14.8 | inactive | 
12 | CS(=O)(=O)N1CCC2(CCN(Cc3ccncc3)CC2)CC1 | > 11.4 µM (inactive) | -1.98% (inactive) | inactive | -4.26% (inactive) | 10.3% (inactive) | > 46 µM (inactive) | inactive | inactive |  | inactive | 5.08% (inactive) | 9.75 | 18.4 | inactive | 
13 | CS(=O)(=O)N1CCC[C@@]2(CCN(C(=O)Nc3cccc(F)c3)C2)C1 | > 11.4 µM (inactive) | -7.6% (inactive) | inactive | 16.7% (inactive) | -3.89% (inactive) | > 46 µM (inactive) | inactive | inactive |  | inactive | 1.83% (inactive) | 1.7 | 6.37 | inactive | 
